Shown are actives, neighbours in structure and some others; about 22% of the full set was active somewhere.
Pf growth 48h = Primary qHTS for delayed death inhibitors of the malarial parasite plastid, 48 hour incubation; P. falciparum luciferase growth in erythrocytes, 48 h; AID 504832, 2011; Potency, µM (doses to about 28.7 µM), most hits filed as inhibitors; 310,000 compounds, 5.9% hits
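Erythrocytes infected with P. falciparum carrying an integrated firefly luciferase reporter (2% hematocrit, 0.1% parasitemia final) were exposed to compounds in RPMI 1640 with 0.5% Albumax at 37 C, 5% CO2. Growth inhibition was scored as reduced luminescence.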
CHX counter = Cycloheximide Counterscreen for Small Molecule Inhibitors of Shiga Toxin | cell reporter, cycloheximide protein synthesis inhibition counterscreen | max response, % | 300,000 compounds, 12% hits | AID 2314, 2010; in the data active means max response mostly above about 13%, no sharp cut-off; inactive means mostly below about 14%; further: read at 38.3 µM for the half of the compounds with a filed dose
LmPK inhibitor = qHTS Assay for Inhibitors of Leishmania Mexicana Pyruvate Kinase (LmPK). Q27686. purified LmPK, Kinase-Glo ATP luminescence, 1 h. Potency, µM (titrated, usually from 57.5 µM), actives largely listed as inhibitors. 290,000 compounds, 0.37% hits
Target sequence (Q27686 whole entry, looked up): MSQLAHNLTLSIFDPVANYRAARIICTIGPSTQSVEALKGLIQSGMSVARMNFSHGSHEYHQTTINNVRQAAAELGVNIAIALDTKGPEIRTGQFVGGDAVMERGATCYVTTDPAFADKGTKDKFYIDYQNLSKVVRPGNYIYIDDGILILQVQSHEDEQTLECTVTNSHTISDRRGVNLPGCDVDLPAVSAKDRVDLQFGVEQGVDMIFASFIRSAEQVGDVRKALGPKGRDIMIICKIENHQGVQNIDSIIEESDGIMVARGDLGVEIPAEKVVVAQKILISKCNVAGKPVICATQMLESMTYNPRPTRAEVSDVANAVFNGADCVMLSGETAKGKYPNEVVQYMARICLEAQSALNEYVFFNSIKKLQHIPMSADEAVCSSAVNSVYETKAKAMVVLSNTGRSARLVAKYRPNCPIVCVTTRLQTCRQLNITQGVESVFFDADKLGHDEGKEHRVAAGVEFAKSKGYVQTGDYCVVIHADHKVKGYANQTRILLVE
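Purified LmPK (0.1 nM) with 0.5 mM PEP and 0.1 mM ADP in imidazole buffer pH 7.2 with MgCl2/KCl, 1 h at room temperature. ATP formed was read by luciferase luminescence and normalized to no-enzyme and uninhibited controls.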
Shiga inhibitor = A qHTS for Small Molecule Inhibitors of Shiga Toxin; Vero cells, Shiga toxin protein synthesis inhibition reporter; inhibition, % at 38.7 µM; 290,000 compounds, 9.2% hits; in the data active means inhibition mostly above about 28%, no sharp cut-off; inactive means mostly below about 43%
Pf growth 96h = Primary qHTS for delayed death inhibitors of the malarial parasite plastid, 96 hour incubation. P. falciparum luciferase reporter growth, 96 h. Potency, µM (top dose mostly 28.7 µM), usual class: inhibitors. 320,000 compounds, 6.9% hits
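Erythrocytes infected with luciferase-expressing P. falciparum were dispensed at 2% hematocrit and 0.05% parasitemia (final), then incubated with compounds 96 hours at 37 C in 5% CO2. Luminescence after detection reagent addition reported growth.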
Each line names hits and unclear results; the compound was inactive in the other large screens. Unless noted, the call rests on the fitted dose curve; in most records, active means well fitted inhibition curve with a large enough effect; inconclusive means small, poorly fitted or top-dose-only effect, or another doubt; inactive means no such curve, though single readings can be large or run the other way.

CCc1ccc2oc(-c3cc(N)ccc3Cl)nc2c1	CHX counter 15, Pf growth 96h inconclusive
COc1ccc(-c2ccc(N(C)C)cc2)cc1[C@H]1[C@@H]2C=CCC[C@@]2(C)C(=O)N1Cc1ccccc1	Pf growth 48h 9.28µM, Pf growth 96h 9.28µM
CCN(C(=O)Nc1cccc(Cl)c1)c1ccccc1	none
COc1ccc(NC(=O)NCC(C)CSc2ccc(C)cc2)c(OC)c1 (stereo not given)	Pf growth 96h inconclusive
Cc1ccc(NC(=O)C2CCCN(S(=O)(=O)c3c(C)noc3/C=C/N(C)C)C2)c(C)c1 (stereo not given)	Pf growth 48h inconclusive, Pf growth 96h 9.28µM
O=C(NCc1ccc(Cl)s1)c1cc(COc2c(F)cccc2F)on1	Pf growth 96h inconclusive
COc1ccc(S(=O)(=O)Nc2c(C)n(C)n(-c3ccccc3)c2=O)cc1C(=O)O	none
CC(C)OC(=O)/C(C#N)=C/c1c[nH]c2ccccc12	none
COc1ccc2c(c1)C(=O)N(c1ccccc1)C(=O)C2	Pf growth 48h inconclusive, Pf growth 96h inconclusive
CC(C)CCN1CCN(CC(c2ccccc2)c2ccccc2)CC1CCO (stereo not given)	Pf growth 48h 3.7µM, Pf growth 96h inconclusive
Cc1nc(C)n(CC(=O)N2CCCC(C(=O)c3cccc4ccccc34)C2)n1 (stereo not given)	CHX counter 14.4, Pf growth 96h inconclusive
COc1ccccc1NS(=O)(=O)c1cccc(C(=O)NCC(c2ccco2)N2CCCCC2)c1 (stereo not given)	Pf growth 48h 5.2µM, Pf growth 96h inconclusive (no result: CHX counter, LmPK inhibitor, Shiga inhibitor)
COc1ccc(Nc2ccc(N3C(=O)CC(C)C3=O)cc2[N+](=O)[O-])cc1OC (stereo not given)	none
CCCC(=O)NC(=S)Nc1ccccc1F	CHX counter 15.3
C=CC(=O)NC(C)(C)CCN1CCOCC1	Pf growth 48h 0.93µM
COc1ccc(/C(N)=N/OC(=O)c2ccc(OC)c([N+](=O)[O-])c2)cc1OC	Pf growth 48h inconclusive
Fc1ccccc1NC(=S)N1CCOCC1	none
S=C1SCN(CC2CC2)CN1CC1CC1	Pf growth 48h inconclusive, Pf growth 96h 5.22µM
C=CCN1C(=O)S/C(=C/c2ccsc2)C1=O	CHX counter 37, Shiga inhibitor 62
C[N+]1=C2CCCCCN2C(O)(c2ccccc2)C1 (stereo not given)	Pf growth 96h 8.28µM
O=C1c2ccccc2C(Nc2ccc(-c3nc4ccccc4[nH]3)cc2)N1Cc1ccco1 (stereo not given)	Pf growth 48h inconclusive, CHX counter 17, Shiga inhibitor 89
CCOC(=O)c1sc(NC(=S)NC(=O)c2ccccc2Cl)c(C(=O)OCC)c1C	none
COC(=O)c1ccc(-c2nc3cc(N)ccc3o2)cc1	CHX counter 17.5, Shiga inhibitor 38.2
CC1=C(C(=O)OCc2ccccc2)C(c2ccccc2)NC(=O)N1CCCCCC(=O)O (stereo not given)	Pf growth 96h inconclusive
CC(C)C1CC(CCN2CCCCC2)(c2ccccc2)CCO1 (stereo not given)	none
Cc1cc(-c2ccccc2)c2ccc(NC(=O)C(C)(C)C)nc2n1	Pf growth 48h inconclusive, Pf growth 96h inconclusive (no result: Shiga inhibitor)
CC(=O)c1cc(F)c(N2CCN(C(=O)COc3ccccc3F)CC2)cc1C	Pf growth 48h 14.7µM
C=CCN1C(=O)c2cccc3c(Br)ccc(c23)C1=O	none
CCC(C(=O)NC(N)=O)c1ccccc1 (stereo not given)	none (no result: CHX counter, LmPK inhibitor, Shiga inhibitor)
Cc1ccc(-n2nnnc2SCC(=O)NC(=O)Nc2ccc3c(c2)OCCO3)cc1	CHX counter 23.5, Shiga inhibitor 74.8
Cc1nc2ccc(-c3nc4ccc(N)cc4[nH]3)cc2[nH]1	Pf growth 48h inconclusive
CCOc1ccc(N(CC(=O)N2CCN(c3ccccc3F)CC2)S(=O)(=O)c2c(C)noc2C)cc1	Pf growth 48h inconclusive
CC(C)(C)OC(=O)N1CCN(C(=O)Nc2ccc3c(c2)OCCO3)CC1	CHX counter 23.6
CC(C)(C)NC(=O)C(c1ccco1)N(Cc1ccc2c(c1)OCO2)C(=O)c1snc(C(N)=O)c1N (stereo not given)	Pf growth 96h 9.3µM
COc1ccc(N2CCN(C(=O)Cc3ccc(Cl)cc3)CC2)cc1	none
Cc1ccc(NCc2nnc(SCC(=O)NNC(=O)Cc3ccccc3)n2C)cc1	none
Cc1cc(CNC(=O)Cc2c(F)cccc2Cl)nn1C	CHX counter 18, Shiga inhibitor 34 (no result: Pf growth 96h)
Cc1ccc(NC(=O)CN(C)CC(=O)Nc2ccccc2-c2ccccc2)cc1	Pf growth 48h inconclusive, Pf growth 96h 13µM
Cc1ccc(-c2csc3ncnc(SCC(=O)c4ccc5c(c4)OCCO5)c23)cc1	none
Cc1ccc(C)c(-c2nc3ccc(N)cc3[nH]2)c1	Pf growth 48h inconclusive, CHX counter 14
Cc1cc(C(=O)OCC(=O)N(CC(C)C)c2c(N)n(Cc3ccccc3)c(=O)[nH]c2=O)c(C)o1	Pf growth 48h inconclusive (no result: CHX counter, LmPK inhibitor, Shiga inhibitor)
NS(=O)(=O)c1ccc(NC(=O)COC(=O)C2CCCCC2)cc1	CHX counter 33, Shiga inhibitor 40
